Among the test systems are NCI-H23 lung; NCI-H226 lung; NCI-H322M lung; NCI-H460 lung; HOP-92 NSCLC; NCI-H522 lung; A549/ATCC NSCLC; 786-0 renal; COLO 205 colon; DU-145 prostate; K-562 leukemia; MALME-3M melanoma; MDA-MB-231 breast; RXF 393 renal; SF-268 CNS; SF-295 CNS; SF-539 CNS; UACC-257 melanoma; M14 melanoma; HOP-62 NSCLC.
Holding throughout (assay): NCI-60 one-dose screen, 48 h (100 = growth as untreated, 0 = no growth, -100 = all killed)
Conditions in all cases: 10 µM

About 83,000 compounds went through this panel and 20% of them were active in at least one assay; those are over-represented in the sample as a whole.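 Results are percent growth after 48 hours of single-concentration exposure. 100 means growth as in untreated cells, lower positive values show inhibition; negative values down to -100 show cell death.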 Unmarked numbers belong to inactive results. Activity calls are given as the source filed them. The calls were made as follows: active = growth percent below 10; inactive = the rest.

For `COc1ccccc1[C@H]1C(C(=O)c2ccc(Cl)cc2)C2(N[C@@H]1c1ccccc1)C(=O)Nc1ccccc12` (some centres undefined), the growth was -55.3% (active) in the experiment on NCI-H23 lung; -53.2% (active) in the experiment on NCI-H226 lung; 10.3% with NCI-H322M lung; -27.2% (active) with NCI-H460 lung; -21.8% (active) in the experiment with HOP-92 NSCLC; -27.5% (active) with NCI-H522 lung. The growth in the experiment on A549/ATCC NSCLC was 9.22% (active); in the experiment with 786-0 renal it was -15% (active); in the experiment with COLO 205 colon, -88.2% (active); in the experiment with DU-145 prostate it was 3.98% (active); with K-562 leukemia it was 0.571% (active); in the experiment on MALME-3M melanoma it was -37.4% (active). Also, the growth was -71.9% (active) with MDA-MB-231 breast; -73.8% (active) in the experiment on RXF 393 renal; 10.2% with SF-268 CNS; -63.6% (active) in the experiment on SF-295 CNS; -60.8% (active) in the experiment with SF-539 CNS; -2.04% (active) in the experiment with UACC-257 melanoma. The growth in the experiment with M14 melanoma is 5.88% (active).

Regarding `CN(C)c1cccc2c(S(=O)(=O)Nc3cccc(-c4csc(NC(=O)CCCCCN5CCN(c6cc7c(cc6F)C(=O)N(C6CCC(=O)NC6=O)C7=O)CC5)n4)c3)cccc12` (centres undefined), the growth is 60.2% in the experiment on NCI-H23 lung; 72.7% with NCI-H226 lung; 106% in the experiment on NCI-H322M lung; 88.5% in the experiment with HOP-62 NSCLC; 56.6% with HOP-92 NSCLC; 90.3% in the experiment on A549/ATCC NSCLC. In addition, the growth with 786-0 renal is 86.1%; in the experiment on COLO 205 colon, 104%; in the experiment on DU-145 prostate, 97.2%; in the experiment with MALME-3M melanoma, 87.1%; in the experiment on MDA-MB-231 breast, 98%; in the experiment on RXF 393 renal it was 89.7%. In addition, the growth in the experiment with SF-268 CNS was 91.4%; with SF-295 CNS it was 91.8%; in the experiment with SF-539 CNS it was 78.5%; in the experiment on UACC-257 melanoma, 82%; in the experiment on M14 melanoma, 97.3%.

With `O=C(/C=C/Nc1ccccc1)c1ccc2c(c1)Nc1ccccc1S2`, the growth in the experiment on NCI-H23 lung is 70%; in the experiment on NCI-H226 lung, 43.5%; in the experiment on NCI-H322M lung, 75.7%; with HOP-62 NSCLC, 53.5%; in the experiment with HOP-92 NSCLC, 98.7%; with NCI-H522 lung it was 61.4%. For the same molecule, the growth in the experiment with A549/ATCC NSCLC is 87.7%; with 786-0 renal, 87.2%; in the experiment on COLO 205 colon, 100%; with DU-145 prostate it was 84.3%; in the experiment on K-562 leukemia, 90.6%; in the experiment on MALME-3M melanoma it was 71.5%. In addition, the growth is 69.2% in the experiment on MDA-MB-231 breast; 81.2% in the experiment on SF-268 CNS; 78.1% in the experiment on SF-295 CNS; 59.9% in the experiment on SF-539 CNS; 96.7% in the experiment with UACC-257 melanoma; 93.8% in the experiment with M14 melanoma.

As to `CC1(c2ccccc2)NC(=O)N(CC(=O)Nc2ccc(C(=O)/C=C/c3ccc(Br)cc3)cc2)C1=O` (centres undefined), the growth was 64.4% in the experiment on NCI-H23 lung; 43.4% in the experiment on NCI-H226 lung; 78.1% with NCI-H322M lung; 61.9% with HOP-62 NSCLC; 25.1% in the experiment with HOP-92 NSCLC; 64.3% in the experiment with NCI-H522 lung. The growth with A549/ATCC NSCLC is 38.9%; in the experiment with 786-0 renal it was 12.8%; in the experiment with COLO 205 colon it was 64.1%; in the experiment with DU-145 prostate, 59.8%; in the experiment on K-562 leukemia it was 14.5%; with MALME-3M melanoma, 72.9%. Besides, the growth in the experiment on MDA-MB-231 breast was 54.3%; in the experiment with SF-268 CNS, 30.9%; in the experiment on SF-295 CNS, 37%; in the experiment with SF-539 CNS, 39.9%; with UACC-257 melanoma, 48.4%; with M14 melanoma it was 23.3%.

With `O=C1Nc2cc(Cl)ccc2/C1=C/c1cccc(OCc2ccc(Br)cc2F)c1`, the growth in the experiment with NCI-H23 lung was 28.5%; with NCI-H226 lung it was 37.4%; with NCI-H322M lung it was 54%; in the experiment on HOP-62 NSCLC it was 11.1%; with HOP-92 NSCLC, 6.98% (active); in the experiment with NCI-H522 lung, -2.73% (active). The growth with A549/ATCC NSCLC was 29.7%; in the experiment on 786-0 renal it was 17.9%; in the experiment with COLO 205 colon, 3.13% (active); in the experiment on DU-145 prostate, 4.44% (active); in the experiment on K-562 leukemia it was 1.92% (active); with MALME-3M melanoma, 33.8%. Moreover, the growth is -15.1% (active) in the experiment with RXF 393 renal; 9.99% (active) with SF-268 CNS; 5.06% (active) in the experiment on SF-295 CNS; -6.14% (active) in the experiment with SF-539 CNS; 45.9% in the experiment on UACC-257 melanoma; -32.6% (active) in the experiment on M14 melanoma.

For the molecule `CC1(C)CC[C@]2(C(=O)O)CC[C@]3(C)C(=CC[C@@H]4[C@@]5(C)C/C(=C/c6ccncc6)[C@H](O)C(C)(C)[C@@H]5CC[C@]43C)[C@@H]2C1`, the growth in the experiment with NCI-H23 lung was 37.6%; in the experiment on NCI-H226 lung, 38.2%; with NCI-H322M lung, 34%; in the experiment with HOP-62 NSCLC, 42.1%; with HOP-92 NSCLC, 4.52% (active); in the experiment on NCI-H522 lung, 42.1%. The growth with A549/ATCC NSCLC was 19.9%; in the experiment with 786-0 renal, 48.4%; in the experiment with COLO 205 colon it was 37.2%; in the experiment with DU-145 prostate it was 57.9%; in the experiment on MALME-3M melanoma, 73.1%; in the experiment with MDA-MB-231 breast, 34.1%. In addition, the growth in the experiment on RXF 393 renal is 24.2%; with SF-268 CNS, 46.9%; in the experiment with SF-295 CNS it was 20.1%; with SF-539 CNS, 27.8%; in the experiment with UACC-257 melanoma, 64.3%; in the experiment on M14 melanoma, 61.6%.

Take `CCN1CCN(c2ccc(NC(=O)Nc3ccc(-c4cc(C(=O)NC)c5ncccc5n4)cc3)cc2C(F)(F)F)CC1`: the growth with NCI-H23 lung was -99% (active); in the experiment with NCI-H226 lung it was -61.9% (active); in the experiment on NCI-H322M lung, -100% (active); with HOP-62 NSCLC it was -92.2% (active); in the experiment on HOP-92 NSCLC it was -81.8% (active); with NCI-H522 lung it was -93.3% (active). Moreover, the growth was -88.4% (active) with A549/ATCC NSCLC; -100% (active) in the experiment on 786-0 renal; -76.3% (active) with COLO 205 colon; -100% (active) in the experiment on DU-145 prostate; -100% (active) with MALME-3M melanoma; -100% (active) in the experiment with MDA-MB-231 breast. Further, the growth in the experiment with RXF 393 renal was -94.4% (active); in the experiment on SF-268 CNS, -77.5% (active); with SF-295 CNS, -99% (active); in the experiment with SF-539 CNS it was -100% (active); in the experiment with UACC-257 melanoma it was -96.7% (active); with M14 melanoma, -100% (active).

For the molecule `COc1cc(/C=N/NC(=O)c2ccc3nc(-c4ccc(Cl)cc4)[nH]c3c2)cc(OC)c1OC`, the growth with NCI-H23 lung is -68.4% (active); in the experiment on NCI-H226 lung it was -50.5% (active); in the experiment on NCI-H322M lung it was 3.86% (active); in the experiment with HOP-92 NSCLC it was -64.5% (active); in the experiment with NCI-H522 lung, -44.2% (active); in the experiment on A549/ATCC NSCLC, 29.2%. In addition, the growth is -4.1% (active) with 786-0 renal; -9.12% (active) with COLO 205 colon; -28.7% (active) in the experiment with DU-145 prostate; -12.4% (active) with K-562 leukemia; -92.8% (active) in the experiment on MALME-3M melanoma; -74.5% (active) in the experiment on MDA-MB-231 breast. The growth with RXF 393 renal is -84.3% (active); in the experiment on SF-268 CNS it was -33.9% (active); in the experiment with SF-295 CNS it was -73.7% (active); with SF-539 CNS, -95.7% (active); in the experiment with UACC-257 melanoma it was -47.7% (active); with M14 melanoma, -28% (active).

The values are drawn from PubChem BioAssay (NCI).
